A selection: hits, their analogues and other compounds. The true share with any hit is near 8%.
MARV entry inh = Marburg virus entry inhibition. Marburg virus pseudotyped entry inhibition, cell reporter. Potency, µM (top dose mostly 37.8 µM), without a hit: top-dose activity change, negative = inhibition, most hits filed as inhibitors. 1.8% of 300,000 active; calls by dose curve; tested in HEK293 cells; also: potency is read from the fitted curve at half-maximal effect; % is scaled to controls: 0 for no effect and ±100 for the full control effect
SARS PLP yeast = SARS-CoV PLP inhibition in yeast | AID 485353 | 0.19% of 330,000 active | S. cerevisiae expressing SARS-CoV PLpro, growth rescue | Potency, µM (titrated, usually from 32.9 µM), for inactives: at the highest dose activity, positive = growth rescue, actives largely listed as activators; calls by dose curve; also: potency is read from the fitted curve at half-maximal effect; 0% is about no effect; nearly all actives have a fitted effect of over 55% in size
HCMV inh = human cytomegalovirus inhibition | 4.5% of 410,000 active | HFF cells, HCMV-luciferase reporter, 72 h; stronger effect = lower value | activity change, negative = inhibition, % at 57.5 µM; in the data active = activity change below about -60%; inconclusive = no clear call, values can overlap the other calls; inactive = above about -39%; also: % is scaled to controls: 0 for no effect and ±100 for the full control effect
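Two-dose cell screen: HFF monolayers treated with compounds and infected with luciferase-expressing HCMV at 1 PFU/cell, 72 h at 37C, then lysed for luciferase measurement.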
FMDV inh = foot and mouth disease virus antiviral activity; FMDV antiviral cell-based qHTS; Potency, µM (series often up to 57.9 µM), without a hit: at the highest dose activity change, negative = inhibition, usual class: inhibitors; 1.2% of 410,000 active; AID 1159524; calls by dose curve; tested in HEK293T cells; also: read-out not given here; potency is read from the fitted curve at half-maximal effect; % is scaled to controls: 0 for no effect and ±100 for the full control effect; nearly all actives have a fitted effect of over 45% in size
HCV inh = HCV inhibition; AID 651820; Huh7.5.1 HCVcc-Cre infection, luciferase reporter, 44 h; Potency, µM (titrated, usually from 41.8 µM), inactives show at the highest dose activity change, negative = inhibition, most hits filed as inhibitors; 3.4% of 340,000 active; active = well fitted inhibition curve with a large enough effect; inconclusive = small, poorly fitted or top-dose-only effect, or another doubt; inactive = no such curve, though single readings can be large or run the other way; also: potency is read from the fitted curve at half-maximal effect; % is scaled to controls: 0 for no effect and ±100 for the full control effect
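A cell-based infection assay in which seeded cells (1,000 per well) receive test compound after 4 h, are inoculated with HCVcc-Cre at approximately 0.5 moi, and are incubated 44 h before luminescence detection.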
Lassa entry inh = blocks Lassa virus binding to or entry into cells | Lassa virus pseudotype entry inhibition, cell reporter | Potency, µM (top dose mostly 37.9 µM), for the others: at the top dose activity change, negative = inhibition, usual class: inhibitors | 1.2% of 300,000 active; calls by dose curve; tested in HEK293 cells; also: potency is read from the fitted curve at half-maximal effect; % is scaled to controls: 0 for no effect and ±100 for the full control effect; nearly all actives have a fitted effect of over 50% in size
Active calls of the source: *; ? = inconclusive; . = no result shown; ! = not confirmed by another sample; [ ] = another dose, or the depositor's remark.

SMILES	MARV entry inh	SARS PLP yeast	HCMV inh	FMDV inh	HCV inh	Lassa entry inh
COC[C@@H](OC(C)=O)[C@H]1OCc2ccccc2[C@H]1C=Cc1ccccc1	1%[14.2 µM]	.	.	.	.	.
Cc1ccc(SCCOCCN2CCc3ccccc3C2)cc1	?	-36%	-27	-17%	?	-7%
CC(=O)Nc1ccc(S(=O)(=O)N2CCN(c3nc(NC4CCCC4)c4ccccc4n3)CC2)cc1	?	-3%	-37	?	7.9µM*	?
CCOC(=O)N1CCC(Nc2ccc3nnc(-c4ccccc4)n3n2)CC1	.	3%	135	?	14µM*	.
Cc1cc(C(=O)N/N=C/c2ccc[nH]2)n[nH]1	-2%[46.1 µM]	0%	?	0%	1.4µM*	7%
CCN(CC)S(=O)(=O)c1ccc(C)c(NC(=O)COC(=O)CN2C(=O)NC(C)(C)C2=O)c1	17%	2%	-25	-7%	-10%[8.37 µM]	0%
Cc1ccc(Nc2nc(N3CCOCC3)nc(N3CCOCC3)n2)cc1	1.2µM*	-4%	-65*	-1%	?	-37%
CCSC(SCC)[C@H](O)[C@@H](O)[C@H](O)[C@H](O)CO	-5%	1%	-65*	-17%	0%[8.37 µM]	-8%
CCOc1ccc(CNc2ccc(N3CCCC3)cc2)cc1	2%	-6%	143	-16%	-22%	-28%[14.3 µM]
CC(=O)c1cccc(NC(=O)C2Cc3c(-c4ccccc4Oc4ccccc4)ccnc3O2)c1 (stereo not drawn)	.	.	-66*	?	.	.
COc1ccc(OC)c(/C(C)=N/Nc2ccc(C(=O)O)cc2)c1	20%[46.1 µM]	-2%	-96*	-19%	24%	30%[46.1 µM]
COc1ccc(OC)c(CCNC(=O)CN2C(=O)COc3ccc(S(=O)(=O)N4CCCCCC4)cc32)c1	?	.	-23	-17%	.	-14%[46.1 µM]
CN(C(=S)NC(=O)Cc1ccccc1)c1ccccc1	8%[46.1 µM]	0%	-67*	44%	10%	-36%
CN(CCC#N)c1ccc(/C=C(\C#N)c2ccccn2)cc1	8.2µM*	-31%	-18	-74%	?	2.2µM*
O=C(/C=C/c1ccc(S(=O)(=O)N2CCOCC2)cc1)Nc1ccc(F)c(F)c1F	-34%	3%	-38	?	?	?
O=C(Nc1cccc(-c2nc3ncccc3o2)c1)c1ccc(-c2cccc(Cl)c2Cl)o1	6%[46.1 µM]	.	-92*	11µM*	.	-19%[46.1 µM]
CCOC(=O)c1nccnc1C(=O)Nc1ccc(C(F)(F)F)cc1	0%[46.1 µM]	2%	10	-13%	0%	4%
CCOC(=O)c1sc2nc(C)nc(N3CCCCC3C)c2c1C (stereo not drawn)	?	-2%	-73*	-13%	-29%	0%
CCOC(=O)c1sc2nc(C)nc(SCC(=O)N(CC)C3CCS(=O)(=O)C3)c2c1C (stereo not drawn)	.	-4%	-73*	?	-9%	.
Cc1ccc2c(CC(=O)N3CCOc4ccc(CN5CCOCC5)cc4C3)cc(=O)oc2c1	.	.	.	1%	.	.
COCCN(CC(=O)Nc1cccc(C)c1C)C(=O)CN1C(=O)NC2(CCCCC2)C1=O	.	-6%	-7	-15%	13%	.
CCOC(=O)c1sc2cccc(F)c2c1S(=O)(=O)N1CCN(c2cccc(Cl)c2)CC1	.	.	-9	-14%	.	-21%[46.1 µM]
Cc1ccc(NC(=O)c2cnc(N3CCCCC3)c3ccccc23)c(C)c1	.	.	51	-23%	.	-4%[46.1 µM]
O=C1C(n2ccc3ccccc32)c2cc(Cl)ccc2N1Cc1ccc(Cl)nc1 (stereo not drawn)	.	.	-31	.	.	.
CC1CCN(C(c2ccc(F)cc2)c2sc3nc(-c4ccco4)nn3c2O)CC1 (stereo not drawn)	.	.	-17	12%	.	-22%[46.1 µM]
COc1ccc(-c2nn(-c3ccccc3)cc2/C=N/Nc2ccc3ccccc3n2)cc1OC	?	-1%	-26	?	10µM*	?
COC(=O)C(c1ccccc1)(c1cn(C)c2ccccc12)C(Nc1ccc(OC)cc1)c1ccccc1 (stereo not drawn)	.	.	-5	.	.	.
CS(=O)(=O)N1CCCC(c2nc(-c3ccc(S(=O)(=O)NCc4ccccc4)cc3)no2)C1 (stereo not drawn)	0.13µM*!	-4%	-95*	?	?	?

Assay outcomes as filed in PubChem BioAssay.
